From PubChem BioAssay (NCI)
“And” between values parts separate entries of the source, which are not always exact repeats. Equal values may be shown once. The panel holds about 83,000 compounds, 20% with a hit somewhere; the sample as a whole holds those more often.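 How to read the values: 0–100, growth inhibition (40 = 60% inhibited); 0, no net growth; -100 to 0, cell death (-40 = 40% of starting cells died; -100 = all dead).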 Values without a mark were called inactive. The source made the active and inactive calls. How the source made its calls: active means growth percent below 10; inactive means the rest.

Tested on: MDA-MB-468 breast
Experiment: NCI-60 one-dose screen, 48 h (100 = growth as untreated, 0 = no growth, -100 = all killed)
Details: 10 µM unless noted

Row | SMILES | growth
1 | CCN(CC)CCCC(C)Nc1ccnc2c(OC)cccc12 (stereo unspecified) | 117%
2 | COC1=C(OC)C(=O)C(SC/C=C(\C)CCCC(C)CCCC(C)CCCC(C)C)=CC1=O (stereo unspecified) | 42.6%
3 | Cc1ccc(C(=O)Nc2cccc(C#Cc3cccc4[nH]nc(N)c34)c2)cc1C(F)(F)F | 95.6%
4 | CC1(C)N=C(N)N=C(N)N1c1ccc(CCc2ccccc2)c(Cl)c1 | -28.3% (active)
5 | COc1ccc(/C=N/Nc2cc(=O)[nH]c3ccc(Cl)cc23)cc1 | 78%
6 | C=CC(=O)NCc1ccc(Nc2nccc(-c3ccc(N4CCCC4)c(C#N)c3)n2)cc1 | 15.7%
7 | COC(=O)c1nc(-c2ccccc2)oc1S(=O)(=O)Cc1ccccc1 | 59.3%
8 | COc1cc(F)c(/C=C/c2cc(/C=C/c3cc(OC)c(OC)cc3F)on2)cc1OC | 77.6%
9 | CCCCCCCC/C=C\CCCCCCCCOc1ccc(CC(=O)NCC[N+](C)(C)C)cc1 | 60.1%
10 | O=C(c1nc2ccccc2[nH]1)C1[C@@H](c2cccc(O)c2)C2CC3CCCCC3N2[C@@]12C(=O)Nc1cc(Cl)ccc12 (stereo partly specified) | 32.5%
11 | CN1CCN(c2ccc(Nc3nc(NCCCNS(=O)(=O)c4ccc(Cl)cc4)c4sccc4n3)cc2)CC1 | -47.7% (active)
12 | Cc1cccc(-n2c(C)nc3ccc(N4CCCNC4=O)cc3c2=O)c1 | 99.4%
13 | Nc1nc(N)c(C=Nc2ccc(Br)cc2)c(Nc2ccc(Br)cc2)n1 | 109%
14 | O=C(Nc1nc2cccc(-c3ccc(CN4CCS(=O)(=O)CC4)cc3)n2n1)C1CC1 | 41.5%
15 | COc1ccc(/C=N/NC(=O)CSc2nc(-c3cnccn3)cc(-c3cccs3)c2C#N)cc1 | 83.1%
16 | OB1OCc2cc(/C=C/c3cccc(C(F)(F)F)c3)ccc21 | 5.08% (active)
17 | CCCCCCCCCCCCCCCC1=NCCN1 | -32.9% (active)
18 | COc1ccc(-c2cc(-c3cn(-c4cccc(Cl)c4)nc3-c3ccc(OC)cc3)[nH]c(=S)n2)cc1 | 39%
19 | Cc1cc2c(C(C)C)c(O)c(O)c(C=Nc3ccccc3[N+](=O)[O-])c2c(O)c1-c1c(C)cc2c(C(C)C)c(O)c(O)c(C=Nc3ccccc3[N+](=O)[O-])c2c1O | 80.5%
20 | COc1cccc(/C=N/Nc2nc3ccccc3s2)c1OC | 80.3%
21 | COc1cccc(/C=C2\COc3ccc(O)cc3C2=O)c1OC | 43.9%
22 | C=C1C(=O)O[C@H]2[C@H]1CC/C(Cn1cc(-c3cccc(Cl)c3)nn1)=C\CC[C@@]1(C)O[C@@H]21 | -66.1% (active)

Row | SMILES | growth
23 | CC(=O)O[C@@H]1C[C@]2(C)[C@H]3[C@H](O)C[C@@H]4C5=CC(C)(C)CC[C@]5(C)CC[C@@]4(C)[C@]3(C)CC[C@H]2C(C)(C)[C@H]1O | 116%
24 | CC(C)OP(=O)(OC(C)C)c1ncc(-c2ccc(C(F)(F)F)cc2)c(NC2CCCCCC2)n1 | 12.8% [33.3 µM]
25 | CCN(CC)CC(O)CNc1c2ccc(Cl)cc2nc2ccc(OC)cc12 (stereo unspecified) | -48.3% (active)
26 | CCOC(=O)c1sc(NC(=O)COc2ccc(/C=C3\Cc4ccc(Cl)cc4C3=O)cc2)nc1C | 115%
27 | COc1cc(C2C3=C(COC3=O)Nc3c2ccc2c3CCCC2)cc2c1OCO2 (stereo unspecified) | -6.39% (active)
28 | CN(C)c1ncnc2c1ccn2C1OC(CO)C(O)C1O (stereo unspecified) | -64.3% (active)
29 | O=CN1N=C(c2ccc(Nc3ccnc4cc(Cl)ccc34)cc2)CC1c1ccccc1 (stereo unspecified) | 3.07% (active)
30 | COc1cc(NCCCCN=C(N)N)c2ncccc2c1 | -29.6% (active)
31 | CCCNNC(=O)c1ccc(CNC(=O)/C=C/c2ccccc2)cc1 | 54.5% [2.5 µM]
32 | Cc1ccc(NC(=O)c2sc3nc4c(cc3c2N)C(=O)CCC4)cc1 | 32.7%
33 | NCCN1CCNCC1 | 95.2%
34 | COc1ccc(OC)c(/C=C2\Oc3cc(OCCN4CCC(Cc5ccccc5)CC4)ccc3C2=O)c1 | 64.8%
35 | CC(=O)/C(=C\c1ccc(Cl)cc1)c1ccccc1 | 0.454% (active)
36 | O=C(O)CN(CCN(CC(=O)O)CC(=O)O)CCN(CC(=O)O)CC(=O)O | 22% and 94.6% and 89.3%
37 | COc1ccc(/C=C/c2c(C(=O)/C=C/c3cccs3)c(C)nc3ccccc23)cc1 | 66.9%
38 | CC(C)n1c(NCCc2ccc(O)c(O)c2)nc2c1c(=O)n(C)c(=O)n2C | 73.8%
39 | Nc1c(C(=O)Nc2cccc(F)c2)sc2nc3c(cc12)C(=O)CCC3 | 33.2%
40 | C/C(=N/NC(=S)Nc1ccccc1)c1nc2ccc(Cl)cc2[nH]1 | -44.3% (active)
41 | CN1C(=O)N(C)C2C1NN=c1s/c(=C\c3ccc(Br)cc3)c(=O)n12 (stereo unspecified) | 10.8%
42 | CCN1CCN(CCCN(C[C@H]2Cc3ccccc3CN2)[C@H]2CCCc3cccnc32)CC1 | 87.1%
43 | CCCC(=O)NC(c1ccc2c(c1)OCO2)c1ccc2cccnc2c1O (stereo unspecified) | -16% (active)
44 | CCOc1ccc(NC(=S)N2CCC(CCCC3CCN(C(=S)Nc4ccc(OCC)cc4)CC3)CC2)cc1 | 58.7%

Row | SMILES | growth
45 | N#CC1=C(N)Oc2c(sc3c(F)cccc23)C1c1ccc(Cl)cc1 (stereo unspecified) | -42.2% (active)
46 | CCN(CC)CC(=O)Nc1c(C)ccc(N)c1C | 95.8%
47 | CNCC[C@H](Oc1cccc2ccccc12)c1cccs1 | 82%
48 | C=CCOC1=CC(=O)c2ccccc2C1=O | 29.2%
49 | COc1ccc(-c2nc(NN)c3c(C)nn(-c4ccc(F)cc4)c3n2)cc1 | 25.8%
50 | N#C/C(=C\c1ccc(Cl)cc1)n1nnc2cc(F)c(F)cc21 | 3.5% (active)
51 | O=S(=O)(NCCCNc1cc(-c2cn(-c3ccccc3)nc2-c2cccc(O)c2)ccn1)c1cccc2ccccc12 | -18.4% (active)
52 | CCN1CCN(c2cc(-c3cn[nH]c3-c3cc(C)cc(OC)c3)nc(-c3cccnc3)n2)CC1 | 54.3%
53 | COc1ccc2c3c(c(OCCCN(C)C)nc2c1)-c1ccc(Cl)cc1C3=O | 43.5%
54 | O=C(Cc1ccc(/C=C/C(=O)c2ncc[nH]2)cc1)Nc1ccc(F)cc1 | 4.59% (active)
55 | CCOc1ccc2c(S(=O)(=O)O)cccc2c1[N+](=O)[O-] | 104% and 106%
56 | Cc1ccc2nc(NC(=O)CSc3nc(Cl)c(C#N)c(-c4ccccc4)n3)sc2c1 | 87.5%
57 | CCCC(C)c1ccc(OCCCCCCN2CCNCC2)cc1 (stereo unspecified) | -58.5% (active)
58 | CC(=O)CC(=O)OC/C=C(/C)CCC=C(C)C | 97.6%
59 | F | 40.9% [6.87 mM]
60 | O=C1/C(=C\c2ccccc2)CN(C(=O)c2ccccc2F)C/C1=C\c1ccccc1 | -72.4% (active)
61 | COc1cc(OC)c(/C=C/S(=O)(=O)Cc2ccc(OC)c(N)n2)c(OC)c1 | 13.5%
62 | CC1Cc2cc(F)ccc2-n2cccc21 (stereo unspecified) | 136%
63 | c1ccc(C2Cc3ccccc3C2=NC2CCCCC2)cc1 (stereo unspecified) | 111%
64 | S=c1[nH]c(=S)c2c(-c3ccccc3)c(-c3ccccc3)oc2[nH]1 | 96.7%
65 | O=C(O)/C=C/C(=O)c1ccc(Cl)cc1 | 124%
66 | COc1cc(C(=O)n2nc(NCCCc3ccccc3)c3cc(N)ccc32)cc(OC)c1OC | 91.4%

Row | SMILES | growth
67 | C/C(=N\NC(=S)Nc1ccccc1)c1ccccn1 | -10.2% (active)
68 | CCOc1ccc(C(CN2CCOCC2)C(C)=O)cc1OC (stereo unspecified) | 13.9%
69 | CCc1onc(-c2ccc(OC)cc2)c1-c1ccccc1OCCN(CC)CC | 80%
70 | COc1ccc(-c2nc3cc(Cl)c(Cl)cc3n2CC(=O)N=Nc2c(O)[nH]c3ccccc23)cc1 | 60.6%
71 | COC(=O)c1c2c(n3ccc(C)cc13)C(=O)c1ccccc1C2=O | 86.3%
72 | CCN(C(=O)N1CCN(c2cc3c(cc2F)c(=O)c(C(=O)O)cn3C2CC2)CC1)c1nc(-c2ccccc2)cs1 | 13%
73 | CN(C)c1ccc(C#Cc2c(F)cccc2Cl)cc1 | 8.33% (active)
74 | COC(=O)c1ccc2c(c1)c1c(C)c3cnccc3c(C)c1n2C | -38% (active)
75 | COc1ccc(-c2cc(-c3cccnc3)nc(S(=O)(=O)CC(=O)Nc3ccc(C)cc3)c2C#N)cc1OC | 96%
76 | NC(=O)CCC(C(=O)O)N1C(=O)c2ccc(O)cc2C1=O (stereo unspecified) | 109%
77 | O=C1CCC(=O)N1CC1CC2CCC1C2 (stereo unspecified) | 104% and 90.6%
78 | CCN1CCN(c2nc(NNC(=O)c3cccc(OC)c3)nc(N3CCN(C(c4ccccc4)c4ccccc4)CC3)n2)CC1 | 54.7%
79 | O=c1cc(C(F)(F)F)c2cc(-c3cc4ccccc4c(=O)o3)c(O)cc2o1 | 61.4%
80 | CCc1ccccc1NC(=O)c1sc2nc3c(cc2c1N)CCCC3 | 43%
81 | O=C(NNC(=O)c1ccc(NC(=O)c2ccccn2)cc1)Nc1ccc([N+](=O)[O-])cc1 | 94.2%
82 | CCCCCCN(CCCCCC)c1ccc(/C=C2/SC(=O)N(c3nc(N4CCCC4)nc(N4CCCC4)n3)C2=O)c(C)c1 | 59%
83 | Nc1c2c(nc3ccc(Cl)cc13)CC(c1ccccc1)CC2=O (stereo unspecified) | -5.35% (active)
84 | Cc1cc(C)n(Nc2nc3ccccc3[nH]c2=O)c(=O)c1C#N | 90.8%
85 | COC(=O)[C@]12CC[C@@H](C)[C@H](C)[C@@H]1C1=CC[C@@H]3[C@@]4(C)C/C(=N\O)[C@H](O)[C@@]5(C)COC(=C45)C[C@@]3(C)[C@]1(C)CC2 | -71.7% (active)
86 | COc1ccc(C(=O)C2C(C#N)C(C#N)C3C=Cc4ccccc4N32)cc1 (stereo unspecified) | 16.5%
